# Source: PubChem BioAssay
# A number with no mark means an inactive call. Inconclusive results are not listed. For part of these data: Results with a measured potency or affinity are listed apart. Active and inactive are the calls of the source. Unless noted, the rule behind the calls is not given here.
# Experiments:
# [1] = viability loss in pontine glioma line – cell-based, SU-DIPG-XIII, MIPE5.0, CellTiter-Glo, qHTS, dose response (AID 1347064; cut-off not given, nearly all actives have AC50 up to about 23 µM;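 for AC50: cells exposed to compound for 48 hours before the viability read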); details: CellTiter-Glo ATP luminescence
# [2] = system: Aerobactin synthetase IucA (Klebsiella pneumoniae); assay: inhibition of K. pneumoniae IucA enzyme – biochemical, Tocris library, absorbance (AID 1345561); details: purified IucA enzyme assay, absorbance (OD) read-out; active compounds read low;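 tested at 8 µM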;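 note: 100% = enzyme without compound and 0% = no enzyme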
# [3] = antimalarial activity against Dd2 strain (AID 2302;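 active = growth inhibition above 50% at the single 2 µM test dose, taken to imply half-maximal potency below 2 µM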;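 note: 0% = DMSO untreated growth and 100% = chloroquine plus artemisinin killed control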); details: P. falciparum Dd2 in RBCs, LDH growth readout, 72 h; at 2 µM; active compounds read high
# [4] = human hepatoma cell viability loss – ATP luminescence, cytotoxicity control for P. falciparum antimalarial project, primary screen (AID 2303;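 active = inhibition above 50%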;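 note: 0% = DMSO wells and 100% = digitonin-killed cells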); details: HepG2 viability, 24-48 h, at 10 µM, active compounds read high
# [5] = biological target: L-lactate dehydrogenase (Plasmodium falciparum (isolate CDC / Honduras)) (UniProt Q27743); assay: PfLDH activity inhibition – cell lysate, 3D7 strain, counter-screen for P. falciparum growth inhibition project (AID 2304);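 note: 0% = vehicle and 100% = reference inhibitor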; details: P. falciparum 3D7 crude extract, LDH APAD/NBT absorbance; at 2 µM; active compounds read high
# [6] = inhibition of 3D7 malaria parasite growth – strain 3D7 (AID 2306);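 note: 0% = DMSO wells and 100% = chloroquine plus artemisinin control wells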; details: P. falciparum 3D7 erythrocytic growth, LDH absorbance, 72 h; at 2 µM; active compounds read high
# [7] = biological target: Calcium-dependent protein kinase 1 (Plasmodium falciparum (isolate 3D7)) (UniProt P62344); assay: PfCDPK1 kinase inhibitors, biochemical, TCAMS library (AID 1159585; cut-off not given, nearly all actives have IC50 up to about 0.98 µM;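 note: inhibitors leave more ATP so luminescence rises with inhibition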); details: recombinant PfCDPK1, Kinase-Glo ATP depletion luminescence
# [8] = biological target: Plasmodium falciparum protein kinase 6 (PK6, PF3D7_1337100) (UniProt Q8IDW1); assay: PfPK6 kinase inhibitors, biochemical, TCAMS library (AID 1159586); details: recombinant PfPK6, Kinase-Glo ATP depletion luminescence
# [9] = biological target: Protein kinase 7 (PK7), Plasmodium falciparum 3D7 (PF3D7_0213400) (UniProt Q7YTF7); assay: inhibition of Plasmodium PK7 catalytic activity – biochemical, TCAMS antimalarial set, Kinase-Glo luminescence (AID 1159587); details: recombinant PfPK7, Kinase-Glo ATP depletion luminescence
# [10] = biological target: Calcium-dependent protein kinase 4 (Plasmodium falciparum (isolate 3D7)) (UniProt Q8IBS5); assay: PfCDPK4 kinase inhibitors, biochemical, TCAMS library (AID 1159588; cut-off not given, nearly all actives have IC50 up to about 0.91 µM); details: recombinant PfCDPK4, Kinase-Glo ATP depletion luminescence
# [11] = compounds altering viability of human ES cells (AID 493140); details: human embryonic stem cell survival screen; active compounds read high;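 note: cells exposed to compounds for four days before counting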
# [12] = chitosan synthesis blockers in C. neoformans – flow cytometry, Cibacron Brilliant Red staining (AID 1347148); details: Cryptococcus neoformans chitosan, active compounds read low; at 99.1 µM unless noted;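 note: compound exposure lasted three days at 37 degrees C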
# [13] = compounds altering circadian rhythm period length – cell-based, LOPAC library, luminescence reporter (AID 2774); details: circadian reporter cells, at 7 µM, actives lie on both sides;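 note: values are relative to mean of DMSO wells on each plate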
# [14] = system: Hepatitis C virus NS3 helicase; assay: blockers of NS3h binding to ssDNA – biochemical, fluorescence polarization, LOPAC1280 library, primary screen (AID 687035; in the data active = inhibition above about 37%); details: Purified HCV NS3 helicase, Cy5-dT15 ssDNA binding fluorescence polarization; active compounds read high; concentration not given here
# [15] = compounds altering Cy5-DNA-NS3h complex signal – biochemical, LOPAC1280, artefact control for HCV NS3 helicase inhibitor project (AID 687037); details: Cy5-DNA-NS3h complex fluorescence interference counterscreen
# [16] = blockers of cellular phospholipid synthesis – cell-based, LOPAC library, screen 4, primary screen (AID 1347384); details: animal cells, phospholipid biosynthesis inhibition screen; at 10 µM
# [17] = biological target: Tyrosine-protein kinase ABL1 (Homo sapiens) (UniProt P00519); assay: PubChem AID 493040; details: kinase panel binding, pKi
# Chain of Tyrosine-protein kinase ABL1 (Homo sapiens) (P00519 whole entry, looked up): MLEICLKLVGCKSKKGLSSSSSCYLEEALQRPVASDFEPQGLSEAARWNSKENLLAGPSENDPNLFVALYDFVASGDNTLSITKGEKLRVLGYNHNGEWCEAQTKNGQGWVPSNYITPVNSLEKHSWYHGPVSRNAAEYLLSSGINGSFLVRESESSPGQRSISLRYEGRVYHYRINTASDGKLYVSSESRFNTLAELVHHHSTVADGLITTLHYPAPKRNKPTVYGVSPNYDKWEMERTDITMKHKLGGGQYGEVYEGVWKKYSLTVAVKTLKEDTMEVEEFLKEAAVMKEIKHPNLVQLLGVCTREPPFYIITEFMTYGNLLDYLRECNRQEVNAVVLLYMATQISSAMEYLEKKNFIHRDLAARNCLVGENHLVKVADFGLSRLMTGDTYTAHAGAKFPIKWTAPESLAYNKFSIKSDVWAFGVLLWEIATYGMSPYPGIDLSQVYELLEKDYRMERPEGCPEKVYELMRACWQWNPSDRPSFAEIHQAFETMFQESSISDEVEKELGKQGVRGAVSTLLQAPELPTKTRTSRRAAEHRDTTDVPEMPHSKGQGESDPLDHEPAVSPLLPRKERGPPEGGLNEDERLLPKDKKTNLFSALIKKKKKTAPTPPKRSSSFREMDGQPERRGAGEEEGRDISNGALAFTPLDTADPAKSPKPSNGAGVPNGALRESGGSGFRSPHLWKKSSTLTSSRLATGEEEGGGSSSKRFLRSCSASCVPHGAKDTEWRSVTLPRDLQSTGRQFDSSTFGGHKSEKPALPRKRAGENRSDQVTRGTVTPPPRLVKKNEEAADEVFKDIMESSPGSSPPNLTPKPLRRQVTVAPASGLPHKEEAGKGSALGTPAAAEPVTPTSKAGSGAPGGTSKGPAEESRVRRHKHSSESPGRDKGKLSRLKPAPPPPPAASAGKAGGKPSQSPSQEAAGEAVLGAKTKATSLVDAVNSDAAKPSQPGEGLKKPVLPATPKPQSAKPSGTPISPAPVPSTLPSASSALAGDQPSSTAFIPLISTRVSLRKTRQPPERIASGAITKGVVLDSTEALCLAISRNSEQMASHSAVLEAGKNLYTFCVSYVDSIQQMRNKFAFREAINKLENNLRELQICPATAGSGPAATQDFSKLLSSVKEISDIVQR
# Chain of Protein kinase 7 (PK7), Plasmodium falciparum 3D7 (PF3D7_0213400) (Q7YTF7 1-343): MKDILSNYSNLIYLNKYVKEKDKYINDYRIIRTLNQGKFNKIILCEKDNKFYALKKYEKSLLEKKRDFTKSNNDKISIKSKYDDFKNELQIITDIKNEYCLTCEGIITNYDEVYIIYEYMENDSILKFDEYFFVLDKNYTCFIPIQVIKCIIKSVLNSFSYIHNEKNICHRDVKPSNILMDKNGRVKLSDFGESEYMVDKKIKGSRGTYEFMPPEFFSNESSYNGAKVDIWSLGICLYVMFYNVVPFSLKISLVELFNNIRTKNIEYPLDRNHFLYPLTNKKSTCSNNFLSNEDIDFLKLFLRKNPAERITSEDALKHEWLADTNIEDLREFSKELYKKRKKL
# Chain of L-lactate dehydrogenase (Plasmodium falciparum (isolate CDC / Honduras)) (Q27743 whole entry, looked up): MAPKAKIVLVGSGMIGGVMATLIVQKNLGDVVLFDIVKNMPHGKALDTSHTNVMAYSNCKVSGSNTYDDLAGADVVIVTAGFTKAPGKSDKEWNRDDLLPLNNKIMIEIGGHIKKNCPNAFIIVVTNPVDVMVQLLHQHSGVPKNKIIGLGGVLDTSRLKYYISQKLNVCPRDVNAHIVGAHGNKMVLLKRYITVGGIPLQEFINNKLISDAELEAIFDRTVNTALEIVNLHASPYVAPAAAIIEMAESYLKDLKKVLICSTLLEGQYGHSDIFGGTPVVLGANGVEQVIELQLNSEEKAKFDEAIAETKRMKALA
# Chain of Calcium-dependent protein kinase 4 (Plasmodium falciparum (isolate 3D7)) (Q8IBS5 whole entry, looked up): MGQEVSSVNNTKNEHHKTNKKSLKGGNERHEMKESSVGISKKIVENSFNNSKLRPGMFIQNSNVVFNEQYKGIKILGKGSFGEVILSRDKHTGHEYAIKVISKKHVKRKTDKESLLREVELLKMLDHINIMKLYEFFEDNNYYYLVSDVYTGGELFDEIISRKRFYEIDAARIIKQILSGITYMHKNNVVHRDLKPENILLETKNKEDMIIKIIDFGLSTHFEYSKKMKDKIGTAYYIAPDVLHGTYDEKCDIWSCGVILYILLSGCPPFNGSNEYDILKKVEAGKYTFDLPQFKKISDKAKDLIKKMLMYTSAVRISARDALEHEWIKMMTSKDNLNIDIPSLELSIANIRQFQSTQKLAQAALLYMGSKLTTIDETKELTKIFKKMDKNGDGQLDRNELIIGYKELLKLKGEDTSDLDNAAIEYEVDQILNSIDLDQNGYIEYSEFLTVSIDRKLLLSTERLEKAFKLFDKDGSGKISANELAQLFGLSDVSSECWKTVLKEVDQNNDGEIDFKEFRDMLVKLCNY
# Chain of Plasmodium falciparum protein kinase 6 (PK6, PF3D7_1337100) (Q8IDW1 1-305): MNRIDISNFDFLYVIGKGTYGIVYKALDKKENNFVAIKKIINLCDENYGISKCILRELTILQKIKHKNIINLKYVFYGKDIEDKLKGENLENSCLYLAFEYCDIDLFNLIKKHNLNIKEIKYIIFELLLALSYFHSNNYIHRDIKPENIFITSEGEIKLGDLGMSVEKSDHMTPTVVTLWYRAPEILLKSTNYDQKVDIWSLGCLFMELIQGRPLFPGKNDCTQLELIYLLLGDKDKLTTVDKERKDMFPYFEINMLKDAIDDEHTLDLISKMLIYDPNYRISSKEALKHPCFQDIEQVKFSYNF
# Chain of Calcium-dependent protein kinase 1 (Plasmodium falciparum (isolate 3D7)) (P62344 whole entry, looked up): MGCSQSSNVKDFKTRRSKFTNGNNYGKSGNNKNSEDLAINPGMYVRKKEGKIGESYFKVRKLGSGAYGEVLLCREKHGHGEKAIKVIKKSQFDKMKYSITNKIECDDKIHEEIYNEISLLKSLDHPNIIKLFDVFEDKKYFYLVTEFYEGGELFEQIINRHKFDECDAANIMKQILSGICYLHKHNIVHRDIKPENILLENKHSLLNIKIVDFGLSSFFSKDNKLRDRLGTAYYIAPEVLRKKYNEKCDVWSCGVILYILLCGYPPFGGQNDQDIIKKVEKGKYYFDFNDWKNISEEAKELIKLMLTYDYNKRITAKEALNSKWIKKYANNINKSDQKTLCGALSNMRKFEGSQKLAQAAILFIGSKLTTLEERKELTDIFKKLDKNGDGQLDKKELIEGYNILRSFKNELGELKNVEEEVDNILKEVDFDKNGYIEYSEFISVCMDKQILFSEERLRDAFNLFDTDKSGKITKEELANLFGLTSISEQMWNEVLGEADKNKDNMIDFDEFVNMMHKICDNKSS
smiles,measurement,setting,value
Cn1cc(/C=C2\C(=O)Nc3cccnc32)c2ccccc21,AC50,[1],8.33 µM (active)
Fc1ccc(-c2nc3n(c2-c2ccncc2)CCS3)cc1,remaining activity,[2],117%
Cc1ccc(O)cc1Nc1ccnc2cc(-c3ccccn3)ccc12,growth inhibition,[3],98% (active)
same,inhibition,[4],6%
same,inhibition,[5],-2%
same,growth inhibition,[6],97% (active)
same,outcome,[7],inactive
same,outcome,[8],inactive
same,outcome,[9],inactive
same,outcome,[10],inactive
Cn1c(=O)c(Oc2ccc(F)cc2F)cc2cnc(NC3CCOCC3)nc21,outcome,[1],inactive
Cn1cc(C2=C(c3cn(CCCSC(=N)N)c4ccccc34)C(=O)NC2=O)c2ccccc21,survival,[11],72.7
same,remaining activity,[2],106%
same,fold fluorescence,[12],10.1 [at 109.3 µM]
CN(C)c1cc2c(Nc3ccc4nc(Cc5ccccc5)[nH]c4c3)ncnc2cn1,growth inhibition,[3],29%
same,inhibition,[4],11%
same,inhibition,[5],0%
same,growth inhibition,[6],85% (active)
same,outcome,[7],inactive
same,outcome,[8],inactive
same,outcome,[9],inactive
same,outcome,[10],inactive
COc1ccc(-c2oc3ncnc(N)c3c2-c2ccc(NC(=O)Nc3cc(C(F)(F)F)ccc3F)cc2)cc1,AC50,[1],3.72 µM (active)
Nc1ncnc2occ(-c3ccc(NC(=O)Nc4cc(C(F)(F)F)ccc4F)cc3)c12,growth inhibition,[3],99% (active)
same,inhibition,[4],57% (active)
same,inhibition,[5],-1%
same,growth inhibition,[6],99% (active)
same,outcome,[9],inactive
same,outcome,[10],inactive
CN(C)c1cc2c(Nc3ccc4c(cnn4Cc4ccccc4)c3)ncnc2cn1,period change,[13],0.33 h
same,inhibition,[14],-1%
same,fluorescence ratio (interference),[15],1
same,outcome,[16],inactive
NC(=O)c1ccc(-c2nc(-c3ccc4c(c3)OCO4)c(-c3ccccn3)[nH]2)cc1,remaining activity,[2],110%
same,fold fluorescence,[12],18.6 [at 130.1 µM]
same,outcome,[17],inactive
